Measurements reported in PubChem BioAssay.
A number with no mark means an inactive call.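 The calls were made as follows: active = z-score of at least 1.8 in each of two replicates, scored against plate mean and spread of sample wells; inactive = the rest.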

Test: viability rescue of complex I mutant cybrids, primary screen, cell-based, galactose medium, ATP luminescence (AID 1645843);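 also: positive z means more ATP and so rescue of galactose-driven cybrid death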
Conditions: complex I mutant cybrid cells, 72 h, hits give high values

Row | SMILES | z-score
1 | CN(C)C1C(=O)C(C(=O)NCN2CCCC2)=C(O)[C@@]2(O)C(=O)C3=C(O)c4c(O)cccc4[C@@](C)(O)C3CC12 (stereo partly drawn) | 0.465
2 | C[C@]12CC(O)C3C(CCC4=CC(=O)CC[C@@]43C)C1CCC2C(=O)CO (stereo partly drawn) | 0.21
3 | C#C[C@]1(O)CCC2C3CCC4=CC(=O)CCC4C3CC[C@@]21CC (stereo partly drawn) | 0.65
